Assay results reported in PubChem BioAssay (NCI).
This is part of a sample that, as a whole, favours compounds with a hit. Of some 83,000 tested, about 20% had one in any assay.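 Step 1: grow cells in 96-well plates. Step 2: add test compound at a single concentration. Step 3: incubate 48 h. Step 4: record percent growth.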 A number with no mark means an inactive call. Activity calls are given as the source filed them. How the source made its calls: active means growth percent below 10; inactive means the rest.

Tests used:
Assay in all cases: NCI-60 one-dose screen, 48 h (100 = growth as untreated, 0 = no growth, -100 = all killed)
NCI-H23 lung = settings: 10 µM unless noted
NCI-H226 lung = settings: 10 µM unless noted
NCI-H322M lung = settings: 10 µM unless noted
NCI-H460 lung = settings: 10 µM unless noted
HOP-92 NSCLC = settings: 10 µM unless noted
NCI-H522 lung = settings: 10 µM unless noted
A549/ATCC NSCLC = settings: 10 µM unless noted
786-0 renal = settings: 10 µM unless noted
COLO 205 colon = settings: 10 µM unless noted
DU-145 prostate = settings: 10 µM unless noted
K-562 leukemia = settings: 10 µM unless noted
MALME-3M melanoma = settings: 10 µM unless noted
MDA-MB-231 breast = settings: 10 µM unless noted
RXF 393 renal = settings: 10 µM unless noted
SF-268 CNS = settings: 10 µM unless noted
SF-295 CNS = settings: 10 µM unless noted
SF-539 CNS = settings: 10 µM unless noted
M14 melanoma = settings: 10 µM unless noted
UACC-257 melanoma = settings: 10 µM
HOP-62 NSCLC = settings: 10 µM unless noted

Compound	growth (NCI-H23 lung)	growth (NCI-H226 lung) [%]	growth (NCI-H322M lung)	growth (NCI-H460 lung)	growth (HOP-92 NSCLC)	growth (NCI-H522 lung)	growth (A549/ATCC NSCLC)	growth (786-0 renal)	growth (COLO 205 colon)	growth (DU-145 prostate) [%]	growth (K-562 leukemia)	growth (MALME-3M melanoma)	growth (MDA-MB-231 breast)	growth (RXF 393 renal)	growth (SF-268 CNS)	growth (SF-295 CNS)	growth (SF-539 CNS)	growth (M14 melanoma)	growth (UACC-257 melanoma)	growth (HOP-62 NSCLC)
COc1ncc(-c2ccc3ncnc(Nc4cccc(Cl)c4)c3c2)cc1NS(=O)(=O)CCN1CCOCC1	21.4%	22.3	-17.1% (active)	10.3%	-26.3% (active)	14%	-4.57% (active)	10.5%	-6.87% (active)	18.6	45.8%	-19.8% (active)	16.4%	-30.7% (active)	23%	-24.1% (active)	-18.9% (active)	18.1%	–	–
O=C(c1ccncc1)N1N=C(c2ccc(Cl)cc2)CC1c1c[nH]c2ccccc12 (stereo not drawn)	85.9%	82.7	96.3%	96.8%	94.7%	80.8%	95%	104%	97.9%	102	88.3%	96.7%	71.3%	112%	94.2%	97%	97%	95.3%	95.9%	–
O=S(=O)(NCCNc1cc(-c2cn(-c3ccccc3)nc2-c2ccccc2)ccn1)c1ccc(F)cc1	81.6%	77.7	96.2%	91.7%	40.7%	82.9%	–	81.5%	98.8%	88.3	54.3%	101%	80.1%	75.1%	83.2%	87.6%	103%	87%	–	–
Cc1nc(Nc2cccnc2)sc1C(=O)/C=C/c1ccc(Cl)cc1	92.8%	62.5	32.1%	70.6%	92%	44.7%	26.5%	12.3%	43.8%	17.6	7.88% (active)	89.7%	73.9%	16.2%	46.7%	42.8%	-14.5% (active)	38.2%	73.7%	–
COc1cc(CNC(=O)CCSc2nc3ccccc3c(=O)n2Cc2cc(OC)c(OC)c(OC)c2)cc(OC)c1OC	51.6%	70	60.1%	13.7%	44.6%	10.2%	35%	56.1%	25.8%	58.1	8.67% (active)	40.9%	46%	43.6%	50.4%	36.6%	25.4%	6.56% (active)	59.1%	–
OC1CC2c3ccccc3C1c1ccccc12 (stereo not drawn)	101%	106	114%	110%	96.2%	102%	100%	98.9%	112%	117	111%	110%	110%	111%	105%	107%	108%	98.4%	–	–
CC(=O)N1Cc2ccccc2C(C)Cc2cc(Cl)ccc21 (stereo not drawn)	106%	117	97.9%	105%	99.3%	95.8%	96.5%	95.9%	117%	114	102%	103%	102%	124%	104%	110%	107%	103%	–	–
CC(C)C(C(=O)CCN(C)C)c1ccc(Cl)cc1 (stereo not drawn)	103%	94.9	99.3%	104%	96.8%	74.2%	61.6%	102%	106%	88.6	96.7%	-90.7% (active)	101%	–	100%	106%	103%	92.5%	–	–
Cc1ccc(OCCn2c(C)nn(-c3ccc(Cl)cc3)c2=O)cc1	94.7%	108	108%	106%	84.1%	106%	–	100%	115%	135	107%	99.8%	103%	125%	117%	98.9%	110%	102%	104%	–
CC(C)[C@H](CO)Nc1nc(Nc2ccc(C(=O)NCCNS(=O)(=O)c3cccc4c(N(C)C)cccc34)c(Cl)c2)c2ncn(C(C)C)c2n1	25.3%	22	15.4%	16.2%	-9.2% (active)	-31.5% (active)	0.602% (active)	-1.14% (active)	-69.3% (active)	29	10.9%	51.2%	7.36% (active)	-57.1% (active)	0.765% (active)	-16.5% (active)	-50.2% (active)	23.5%	3.15% (active)	–
CCC(c1cccc(Br)c1)C(C(=O)O)c1ccc(OC)cc1 (stereo not drawn)	102%	108	111%	107%	93.6%	91.5%	102%	104%	120%	116	77.6%	101%	111%	118%	105%	108%	104%	86.5%	–	–
COc1cc2nc(SCc3cc(OC)c(OC)c(OC)c3)n(Cc3ccccc3)c(=O)c2cc1OC	20.5%	49.7	45.4%	22.3%	62.7%	-33% (active)	–	36.8%	–	49.8	10.2%	21.9%	36%	4.55% (active)	37.9%	19.7%	-6.22% (active)	14.9%	63.3%	41.4%
COc1ccc(OC)c(/C=C2\Oc3cc(OCCN4CCCC4)ccc3C2=O)c1	87.7%	–	97.4%	99.1%	92.3%	103%	103%	93.9%	97.9%	96.5	3.51% (active)	104%	84.6%	–	93.7%	101%	84.7%	98.4%	–	87.2%
O=S=Nc1ccc([N+](=O)[O-])cc1	95%	–	95%	102%	107%	81.5%	78.8%	92.1%	106%	84.8	75.6%	96.8%	95.4%	111%	91.8%	98.9%	95.4%	94%	–	89.6%
COc1ccc(-c2nnc(COc3ccc(NC(=O)Nc4ccc(Cl)c(C(F)(F)F)c4)cc3F)o2)cc1	-20.2% (active)	–	33%	-25.4% (active)	-13.4% (active)	-54.6% (active)	11.1%	24.7%	-7.23% (active)	13.2	16.9%	-1.11% (active)	-8.46% (active)	–	20.5%	-3.88% (active)	0.516% (active)	9.03% (active)	30.3%	36.4%
COc1ccc(-c2nc3sccn3c2-c2ccnc(NCCCNS(=O)(=O)c3ccc4ccccc4c3)n2)cc1	64.3%	–	93.1%	75.9%	104%	62.4%	76.1%	67.6%	–	62.1	34.6%	80.8%	53.7%	76.9%	63.5%	61%	71.7%	56.5%	82.8%	134%
O=C(Nc1ccc(Cl)cc1)c1cc(-c2ccc(F)cc2)c2sc(=O)[nH]c2n1	5.26% (active)	–	13.2%	1.4% (active)	-24.2% (active)	3.59% (active)	12.2%	14.5%	8.8% (active)	24.2	10.6%	4.01% (active)	5.74% (active)	5.27% (active)	23.6%	9.57% (active)	-4.01% (active)	13.9%	-8.82% (active)	6.64% (active)
